# Test results from PubChem BioAssay AID504332 (National Center for Advancing Translational Sciences (NCATS), 2011).
# About 31,000 (8.9%) of roughly 350,000 compounds were called active. Inconclusive results (about 15%) are left out. This is one part of a sample in which actives are shown more often than they occur. Calls come from the whole dose curve; as a rule, active = well fitted inhibition curve with a large enough effect; inconclusive = small, poorly fitted or top-dose-only effect; inactive = no such curve, though single readings can be large or run the other way. The source holds several records for some structures; these can differ, active in one and inactive in another.
# Target: Histone-lysine N-methyltransferase EHMT2 (Homo sapiens) (UniProt Q96KQ7)
# Sequence (Q96KQ7 913-1193 limits assumed): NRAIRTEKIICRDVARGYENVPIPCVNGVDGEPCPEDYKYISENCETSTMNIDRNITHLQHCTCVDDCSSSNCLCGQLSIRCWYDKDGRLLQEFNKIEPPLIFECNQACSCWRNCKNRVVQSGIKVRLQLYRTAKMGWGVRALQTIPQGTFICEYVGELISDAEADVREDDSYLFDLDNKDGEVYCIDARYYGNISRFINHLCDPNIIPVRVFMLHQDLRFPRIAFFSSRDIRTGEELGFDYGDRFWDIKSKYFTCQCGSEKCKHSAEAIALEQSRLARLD
# Assay: qHTS Assay for Inhibitors of Histone Lysine Methyltransferase G9a; note: nearly all actives have a fitted effect of over 75% in size
# Conditions: G9a H3K9 monomethylation, AlphaScreen, 2 h; series mostly up to 59 µM; activity, negative = inhibition: at the top concentration
# Outline: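 Using a bead-based AlphaScreen, monomethylated H3K9 product from 2 h room-temperature reactions (G9a 20 nM, peptide 500 nM, SAM 20 uM) was detected with 0.5 ug/mL rabbit anti-H3K9me1 antibody.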
# % is set by controls: 0 for no effect and ±100 for the full control effect; potency is the fitted concentration of half-maximal effect.
Compound,"activity, negative = inhibition",Potency
O=C(NC(=S)Nc1cccc2c(O)cccc12)c1cccc(Br)c1,,50.1 µM (active)
CCOC(=O)Cn1c(=O)n(Cc2ccc(OC)cc2)c(=O)c2cccnc21,22.4% [at 102 µM] (inactive),
COc1ccc(S(=O)(=O)n2nc(C)c(S(=O)(=O)N3CCCCCC3)c2C)cc1,-1.88% (inactive),
Cc1c(NS(=O)(=O)c2ccc(Cl)cc2)c(=O)n(-c2ccccc2)n1C,9.47% (inactive),
CCOC(=O)C(C)n1cnc2c(nnn2-c2ccc(F)cc2)c1=O (stereo not drawn),13.5% [at 102 µM] (inactive),
COc1cc(OC)cc(-c2c(-c3cccs3)c3cc(-c4ccc(OC)cc4F)ccc3n2C)c1,2.09% [at 0.501 µM] (inactive),
Cc1ccccc1CNC(=O)C1CCCN(S(=O)(=O)N(C)c2ccc(F)cc2)C1 (stereo not drawn),-0.195% (inactive),
CCCC1C(=O)N2C(N(C)C)=Nc3ccc(C)cc3N2C1=O (stereo not drawn),,3.55 µM (active)
Cc1ccc(NC(=O)c2sc3nc(N)c(C#N)cc3c2N)cc1,,7.94 µM (active)
Cc1ccccc1OCc1nc2c3cnn(-c4ccccc4F)c3ncn2n1,13.2% (inactive),
COc1cc(CN2CCN(Cc3ccc(C)cc3)CC2)c([N+](=O)[O-])cc1OC,,4.47 µM (active)
Cc1ccc(Cn2c(NC(=O)c3ccco3)nc3ccccc32)cc1,0.509% (inactive),
CCOC(=O)c1sc(NC(=O)c2ccncc2)nc1C,16.5% (inactive),
COc1cccc(N2CCN(CC(=O)Nc3ccnn3C3CCCC3)CC2)c1,3.38% [at 12.7 µM] (inactive),
CCn1cc(CN2CCN(CC(C)(C)C)C(CCO)C2)c2ccccc21 (stereo not drawn),,50.1 µM (active)
CN(C)CC(C)(C)CNC(=O)c1cc(Br)cc(Br)c1O,-26.2% [at 102 µM] (inactive),
CCNC(=O)CC1C(=O)N(c2ccc(F)cc2)C(=O)N1Cc1ccc(C)cc1 (stereo not drawn),-4.01% (inactive),
c1cc(-c2nn[nH]n2)ccc1CN1CCCCC1,-40.3% [at 102 µM] (inactive),
O=C(Nc1ccc(S(=O)(=O)N2CCCCCC2)cc1)c1c(F)cccc1F,-5.59% [at 12.7 µM] (inactive),
COC(=O)C(=Nc1ccccc1)/C(C(=O)C(=O)N(C)c1ccccc1)=C(\O)c1ccc(Cl)cc1,,20 µM (active)
OCCn1c(-c2ccccc2)csc1=Nc1ccccc1,,44.7 µM (active)
CCC(=O)Nc1cccc(NC(=O)CSc2nnc(-c3ccc(NS(C)(=O)=O)cc3)n2C)c1,-1.1% (inactive),
CCOc1ccc(CNC(=O)CCc2c(C)nn(-c3ccc(N4CCCCC4)nn3)c2C)cc1,-22.9% (inactive),
Cc1ccc(C)c(NC(=O)CSC2=Nc3ccccc3N=C(c3ccc(F)cc3)C2)c1,5.92% (inactive),
COC(=O)c1cccc(C(=O)N2CCC(CCC(=O)NCc3ccc(F)cc3)CC2)c1,-0.66% [at 102 µM] (inactive),

Compound,"activity, negative = inhibition",Potency
c1nnc2c3c4c(sc3ncn12)CCC4,-3.04% (inactive),
COc1ccccc1Nc1nnc(SC(C)C(=O)NC2CC2)s1 (stereo not drawn),-13.1% [at 12.7 µM] (inactive),
CCn1c(CNC(=O)C23CC4CC(CC(C4)C2)C3)nnc1SCC(=O)Nc1ccc(OC)cc1,4.32% (inactive),
CN(C(=O)CN1C(=O)NC(C)(CCc2ccccc2)C1=O)c1ccccc1 (stereo not drawn),-6.99% [at 102 µM] (inactive),
Cc1cc(=O)c2cc(C(=O)Nc3cccc(C)c3C)ccc2[nH]1,-8.29% (inactive),
Cc1nnc2sc(-c3ccco3)nn12,-30.4% (inactive),
Cn1c(SCC(=O)N2CCCCC2)nc2c(c1=O)SCC2,8.93% [at 102 µM] (inactive),
CCOC(=O)c1ccc(NC(=O)C2CCN(S(=O)(=O)c3ccc4c(c3)CCCC(=O)N4)CC2)cc1,-28.9% (inactive),
Cc1ccc(Oc2ccc(N)cc2)cc1,,50.1 µM (active)
COc1ccc(OCc2ccc(-c3nc(C#N)c(N4CCN(c5ccccc5)CC4)o3)o2)cc1,-29% (inactive),
CC1=C(c2ccc(F)cc2)S(=O)(=O)N=C1N1CCC(C(=O)NCCc2ccccc2C)CC1,0.174% (inactive),
N#Cc1ccc(C2=CC(=O)C[C@H](c3ccc(Cl)cc3)C2)cc1,-28.8% [at 0.501 µM] (inactive),
COc1ccc(CNC(=O)[C@H](Cc2c[nH]c3ccccc23)NC(C)=O)cc1OC,-1.89% [at 102 µM] (inactive),
CC1CCC(CN2CCN=C2N(C)C)CC1 (stereo not drawn),11.1% [at 12.7 µM] (inactive),
Cc1ccc(CNC(=O)CCc2c(C)nc3c(c(C)nn3-c3ccccc3)c2C)cc1,1.65% (inactive),
Cn1c(S(=O)(=O)O)nc2ccccc21,-15% [at 102 µM] (inactive),
COc1ccccc1C(=O)NC(CCSC)C(=O)N1CCN(C(C)=O)CC1 (stereo not drawn),8.08% [at 12.7 µM] (inactive),
OCC[C@H]1C[C@H](O)[C@@H](O)[C@]2(CCc3ccccc3O2)O1,7.67% [at 2.33 µM] (inactive),
C=CCn1c(COc2ccccc2)nnc1SCC(=O)NCC(=O)OCC,-35.1% (inactive),
CCOC(=O)CCCN1CC(O)=C(c2nc3ccccc3s2)C1=N,-0.107% [at 102 µM] (inactive),
Cc1ccc(OCCCC(=O)Nc2ccc3c(c2)OCCO3)cc1,-14.7% (inactive),
CS(=O)(=O)c1ccc2nc(NC(=O)CN3CCCCCC3)sc2c1,,17.8 µM (active)
Cc1ccc(NC(=O)CCCn2c(=O)c3cccn3c3ccccc32)cc1Cl,-46.8% (inactive),
Cc1ccc(NC(=S)NC2CCCC2)cc1,23.8% [at 0.501 µM] (inactive),
Cc1cccc(Cc2c(C)nc3nc(SCc4ccccc4Cl)nn3c2C)c1,-6.6% (inactive),

Compound,"activity, negative = inhibition",Potency
CC(=O)N1CCOc2ccc(S(=O)(=O)N3CCN(c4cccc(C(F)(F)F)c4)CC3)cc21,2.97% [at 102 µM] (inactive),
N#C/C(=C\c1ccccc1F)c1nc2ccccc2c(=O)[nH]1,-20% (inactive),
Cc1ccc(-c2nnc(Nc3ccc(OCC(N)=O)cc3)c3ccccc23)cc1S(=O)(=O)NCC1CCCO1 (stereo not drawn),-44.6% (inactive),
Cc1ccc(S(=O)(=O)N2CCN(C(=O)c3ccc(-n4cncn4)c([N+](=O)[O-])c3)CC2)cc1,-0.498% [at 12.7 µM] (inactive),
COc1ccc2c(c1)C=C(C(=O)NCc1cc(Br)ccc1OC)CO2,-5.53% (inactive),
CC(C)(C)OC(=O)NCCCCCNC(=O)c1nc[nH]c1C(=O)NCc1ccccc1,24.5% [at 2.33 µM] (inactive),
NC(=O)NCCCC(=O)O,-0.244% [at 12.7 µM] (inactive),
Cc1cc([N+](=O)[O-])ccc1NC1CCCC1,-0.358% (inactive),
O=C(N/N=C/c1cc([N+](=O)[O-])ccc1O)/C(=C\c1cccs1)NC(=O)c1ccccc1,18.9% (inactive),
CCc1nnc(NC(=O)CSc2nc3c(c(=O)n2-c2ccccc2OC)SCC3)s1,-12.8% [at 12.7 µM] (inactive),
Cc1cc(C)n(-c2ccc(Cl)c(C(=O)O)n2)n1,12.4% [at 102 µM] (inactive),
O=C(Nc1cc(Cl)ccc1N1CCOCC1)c1ccc(N2CCCC2=O)cc1,-16.7% [at 102 µM] (inactive),
O=C1C(=O)N(CCCO)C(c2ccccc2)/C1=C(\O)c1ccc(Br)cc1 (stereo not drawn),12.3% [at 0.501 µM] (inactive),
CCCc1[nH]nc2c1C(c1ccc(Br)s1)C(C#N)=C(N)O2 (stereo not drawn),,50.1 µM (active)
Cc1cc(C)nc(SCC(=O)c2ccc(Cl)cc2)n1,4.59% [at 102 µM] (inactive),
COc1cccc(N2CC(NS(=O)(=O)c3ccc(Cl)cc3)CC2=O)c1 (stereo not drawn),-30.1% [at 102 µM] (inactive),
COc1ccc(-c2cc(C(=O)NCCCN3CCCC3=O)c3ccccc3n2)cc1OC,15% [at 2.33 µM] (inactive),
CCN(C(=O)Cn1c(=O)nc(-c2ccccc2)c2cc(Cl)ccc21)c1cccc(C)c1,24.8% (inactive),
O=C(N/N=C/c1ccc(O)c2ccccc12)c1cccnc1,17.3% [at 102 µM] (inactive),
CCS(=O)(=O)N1Cc2ccccc2CC1C(=O)Nc1nc2ccc(F)cc2s1 (stereo not drawn),,31.6 µM (active)
COc1cc(C2CC(=O)N3CN(Cc4ccccc4)CSC3=C2C#N)ccc1OCc1ccccc1 (stereo not drawn),,0.891 µM (active)
Cc1cc(Cl)ccc1N1C(=O)CC(SCCC(=O)O)C1=O (stereo not drawn),,10 µM (active)
CCOc1ccc(OCC)c(NC(=O)C(NS(=O)(=O)c2ccc3c(c2)oc(=O)n3C)C(C)C)c1 (stereo not drawn),,56.2 µM (active)
Cn1c(SCC(=O)N2CCCc3ccccc32)ncc(C(=O)Nc2ccc(F)cc2)c1=O,-2.34% (inactive),
Cc1ccnc(NS(=O)(=O)c2ccc(NC(=O)c3oc4ccc(F)cc4c3C)cc2)n1,6.53% [at 0.501 µM] (inactive),

Compound,"activity, negative = inhibition",Potency
O=C(N/N=C/c1cccc(OCc2ccccc2)c1)c1ccc(Br)o1,-46.5% [at 102 µM] (inactive),
COc1ccc(CCN(C)C(=O)C2CCCN(Cc3ccc(OC)c(OC)c3)C2)cc1OC (stereo not drawn),-16.1% [at 0.501 µM] (inactive),5.01 µM (active)
COc1ccc2c(c1)c(=O)c(C(=O)c1ccccc1)cn2CC(=O)Nc1ccc2c(c1)OCCO2,-5.72% (inactive),
Cc1cc(-c2csc(N)n2)c(C)n1-c1ccccc1,,11.2 µM (active)
COC(=O)c1c(NC(=O)C(C)Oc2ccc(Cl)c(C)c2)sc(C)c1C (stereo not drawn),3.93% (inactive),
C/C(N)=C(/C#N)C(=O)COC(=O)C1=NN(c2ccccc2)C(=O)CC1,10.9% [at 102 µM] (inactive),
CC(C)(C)NC(=O)CSc1nc(-c2ccc(F)cc2)cc(C(F)(F)F)n1,-8.07% (inactive),
COC(=O)c1ccccc1NS(=O)(=O)c1ccc2c(c1)CCCN2C(C)=O,-5.09% (inactive),
CCN1CCN(c2ccc(S(=O)(=O)N3CCCCC3)cc2NC(=O)c2cccc(NC(C)=O)c2)CC1,,50.1 µM (active)
CN(Cc1ccccc1)S(=O)(=O)c1ccc(F)c(C(=O)Nc2cccc(Cl)c2Cl)c1,-8.99% (inactive),
CCOc1ccccc1-c1nc(CN2CCC(C(=O)N3CCOCC3)CC2)c(C)o1,,89.1 µM (active)
CC1(c2ccc(Cl)cc2)NC(=O)N(CC(=O)c2ccc3c(c2)OCO3)C1=O (stereo not drawn),-7.79% [at 102 µM] (inactive),
CCc1nc(C)ccc1OCC(=O)N(CC)CC,,28.2 µM (active)
O=C(Nc1ccc2c(c1)OCCO2)C1CCCC1,2.92% [at 12.7 µM] (inactive),
COc1ccc(C(=O)NC2CCN(C(=O)Nc3ccc(F)cc3)CC2)cc1,10.1% [at 102 µM] (inactive),
COc1ccc(CNC(=O)Cn2nnc(-c3ccc(S(C)(=O)=O)cc3)n2)cc1,-16.3% (inactive),
COCCNC(=S)N(CCc1c(C)[nH]c2ccc(C)cc12)Cc1cccnc1,,70.8 µM (active)
CN(C(=O)CSc1nncc2ccccc12)C1CCCCC1,,50.1 µM (active)
CCCCN(CC)CCCNC(=O)c1nn(C)c2c1CS(=O)(=O)c1ccccc1-2,-9.82% (inactive),
O=C(CN1CCCSc2ccccc21)N1CCN(S(=O)(=O)c2cccc(F)c2)CC1,15.4% [at 12.7 µM] (inactive),
Cc1c(NS(=O)(=O)c2cc(C(=O)NCCc3ccc(F)cc3)cc(Cl)c2Cl)c(=O)n(-c2ccccc2)n1C,-13.8% [at 102 µM] (inactive),
O=C(CN1CCN(c2ccc(Cl)cc2)CC1)N1CCCC1,12.3% (inactive),
